Assay outcomes (PubChem BioAssay)
In the library only some 12% were active in any assay of this set; here they are far more common.
PLK1 PBD inh = blocks phosphopeptide binding to human PLK1 polo-box domain; P53350; Plk1 PBD binding of FITC phosphopeptide, fluorescence polarization; Potency, µM, usual class: inhibitors; actives 2.8% (n = 360,000); note: series mostly up to about 57 µM; nearly all actives have a fitted effect of over 65% in size
PI5P4Ka inh = PI5P4K alpha (human) kinase inhibition. actives 1.2% (n = 330,000). max response, %. PI5P4Kalpha enzyme, ADP-Glo luminescence, 60 min; hits give low values; active = max response of -50% or lower; inconclusive = between -30% and -50%; inactive = -30% or higher; note: value at the top dose of about 77 µM
Target sequence (P48426 whole entry, looked up): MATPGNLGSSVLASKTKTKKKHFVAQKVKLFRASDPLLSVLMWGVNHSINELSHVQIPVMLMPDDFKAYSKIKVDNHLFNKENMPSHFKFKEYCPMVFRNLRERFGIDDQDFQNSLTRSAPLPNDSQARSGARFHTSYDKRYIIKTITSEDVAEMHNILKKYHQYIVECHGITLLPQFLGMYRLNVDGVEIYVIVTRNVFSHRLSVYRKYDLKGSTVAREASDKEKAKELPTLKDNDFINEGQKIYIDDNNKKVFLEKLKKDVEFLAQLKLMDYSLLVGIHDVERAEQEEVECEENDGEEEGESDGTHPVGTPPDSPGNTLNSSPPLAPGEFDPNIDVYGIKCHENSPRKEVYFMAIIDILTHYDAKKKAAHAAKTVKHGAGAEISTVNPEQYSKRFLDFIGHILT
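Single end-point luminescence (ADP-Glo) quantified ADP from PI5P4Kalpha turnover; ATP 5 microM final, 1 h at RT, 0.1% CHAPS and 0.28 mM EGTA in HEPES pH 7.4.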
HP1b binding inh = inhibitors of HP1-beta chromodomain binding to methylated histone tails; AID 540317; AlphaScreen HP1-beta / biotin-H3K9me3 peptide binding; Potency, µM (series often up to 114 µM), most hits filed as inhibitors; actives 0.56% (n = 390,000); P83916; note: nearly all actives have a fitted effect of over 70% in size
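AlphaScreen: HP1-beta (50 nM) preformed 30 min with biotin-H3(1-18)K9me3 peptide (50 nM) in PBS pH 7.4, 0.01% Tween-20. Compound added for 30 min at RT, then streptavidin donor/nickel chelate acceptor beads (10 ug/mL) for 30 min.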
JMJD2A Tudor inh = JMJD2A Tudor domain (human) inhibition; AlphaScreen JMJD2A-Tudor / H3K4me3 peptide binding; AID 504339; Potency, µM (series often up to 114 µM), hits mostly inhibitors; actives 4.4% (n = 390,000); note: nearly all actives have a fitted effect of over 50% in size
BAZ2B block = BAZ2B (human) inhibition; Potency, µM (highest dose often 114 µM), most hits filed as inhibitors; AID 504333; actives 4.4% (n = 360,000); AlphaScreen BAZ2B-H3K14Ac peptide displacement; Q9UIF8; note: nearly all actives have a fitted effect of over 60% in size
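BAZ2B 50 nM plus b-H3(5-23)K14Ac 50 nM, PBS pH 7.4/0.01% Tween-20, 30 min RT; compound added (max 110 uM), 30 min RT; streptavidin donor/Ni-chelate acceptor beads 10 ug/mL final, 20 min dark; AlphaScreen read.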
G9a inh = inhibitors of human histone lysine methyltransferase G9a | Q96KQ7 | G9a H3K9 monomethylation, AlphaScreen, 2 h | Potency, µM (titrated, usually from 102 µM), actives largely listed as inhibitors | actives 8.8% (n = 350,000) | AID 504332; note: nearly all actives have a fitted effect of over 75% in size
Target sequence (Q96KQ7 913-1193 limits assumed): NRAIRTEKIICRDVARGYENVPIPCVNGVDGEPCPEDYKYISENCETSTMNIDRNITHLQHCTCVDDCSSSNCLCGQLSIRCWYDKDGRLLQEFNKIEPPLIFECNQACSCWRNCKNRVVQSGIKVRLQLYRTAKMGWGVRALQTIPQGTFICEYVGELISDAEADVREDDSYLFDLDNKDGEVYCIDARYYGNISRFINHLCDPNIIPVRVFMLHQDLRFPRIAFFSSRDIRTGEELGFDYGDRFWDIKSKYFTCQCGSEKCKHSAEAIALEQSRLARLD
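Compounds were preincubated with 20 nM G9a for 15 min, after which biotinylated H3K9 peptide (500 nM) and SAM (20 uM) started a 2 h room-temperature reaction. Monomethylated product was quantified by antibody-based AlphaScreen chemiluminescence.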
Numbers stand for hits; 0 = inactive; ? = inconclusive; - = no result shown; ! = not confirmed by another sample; [ ] = dose if it differs, or a comment. Unless noted, calls come from the whole dose curve; as a rule, active = well fitted curve in the direction sought with a large enough effect; inconclusive = small, poorly fitted or top-dose-only effect, or another doubt; inactive = no such curve, though single readings can be large; an effect the other way counts as inactive or inconclusive.

SMILES	PLK1 PBD inh	PI5P4Ka inh	HP1b binding inh	JMJD2A Tudor inh	BAZ2B block	G9a inh
COc1ccccc1N1CCN(Cc2ccc(F)cc2)CC1	0	0	0	0	0	0
Cn1c(O)c(C(=Nc2ccccc2)SCc2ccc(Cl)cc2)c(=O)n(C)c1=O	26.7µM	0	0	?	?	?
CCc1ccc(CN2CCN(Cc3ccc(SC)cc3)CC2)cc1	0	0	?	?	39.8µM	3.55µM
CN1CCC(c2c[nH]c3ccccc23)C1 (stereo unspecified)	0	0	0	0	0	0
CN1C2CCC1CC(OC(=O)c1ccc(Cl)cc1)C2 (stereo unspecified)	26.7µM	0	0	0[11.4 µM]	0	0
O=c1c2ccccc2nc(CN2CCCCCC2)n1-c1ccc(F)cc1	0	-	0	0	0	28µM
CN1C[C@@H](CS(=O)(=O)N(C)C)C[C@@H]2c3cccc4c3c(cn4C)C[C@H]21	-	-	-	-	-	0[12.7 µM]
CC(C)N1CC=C(c2c[nH]c3ccccc23)CC1	0	0	0	0	0	?
FC(F)(F)c1ccccc1CN1CCN(Cc2ccccc2)CC1	0	-	?	3.98µM	50.1µM	3.16µM
CN1CCN(CC(=O)Nc2ccc([N+](=O)[O-])cc2C(=O)c2ccccc2)CC1	0	0	0	0	0	0[12.7 µM]
OC(CNCCc1c[nH]c2ccccc12)C(F)(F)F (stereo unspecified)	0	0	0	0	0	-
O=[N+]([O-])c1ccc(N2CCCCCC2)c2nonc12	0	0	0	0	?	0
COC(=O)C1=C(c2ccc(OCc3ccccc3)cc2)C[C@@H]2CC[C@H]1N2C(=O)NCc1ccc(N(C)C)cc1	0	0	0	?	8.9µM	0[2.33 µM]
OCCCc1ccc(O)c(O)c1	0	0	?	40µM	0	0
CC(=O)OC1CC2C(C)(C)C(=O)C=C[C@]2(C)C2CC[C@]3(C)C(=CC(=O)OC3c3ccoc3)[C@]12C (stereo partly specified)	-	-	-	-	-	0[2.33 µM]
CCN1CCN(Cc2ccc(C)cc2)CC1	0	-	0	0	0	?
NO	-	-	-	-	-	0[12.7 µM]
CNCCc1ccc(OC)c(OC)c1	0	0	0	0	0	?
Cc1nc2ccc(NC(=O)c3ccc(Cl)s3)cc2s1	0	0	0	0	0	0
O=[N+]([O-])c1ccc(N2CCOCC2)c2c1no[n+]2[O-]	0	0	-	-	-	-
OC(O)C(Cl)(Cl)Cl	-	-	-	-	-	0
O=c1c2ccccc2cnn1Cc1n[nH]c(=S)n1C1CC2CCC1C2 (stereo unspecified)	0	0	0	3.16µM	0	0
CSc1ccc(Cl)c(C(=O)OCC(=O)N2CCN(C(=O)c3ccco3)CC2)c1	0	0	0	0	0	?
O=C(CO)C(O)C(O)C(O)CO (stereo unspecified)	26.7µM	?	0	56.2µM	0	0[12.7 µM]
Cc1[nH]n(-c2ccccc2)c(=O)c1C(C[N+](=O)[O-])c1ccccc1Cl (stereo unspecified)	15µM	0	0	0[11.4 µM]	?	?
SMILES	PLK1 PBD inh	PI5P4Ka inh	HP1b binding inh	JMJD2A Tudor inh	BAZ2B block	G9a inh
CCOP(=O)(OCC)/C(C#N)=C/c1ccc(Br)cc1	0	0	0	0	0	0[2.33 µM]
CCNC(=O)[C@H]1O[C@@H](n2cnc3c(N)ncnc32)[C@H](O)[C@H]1O	-	-	-	-	-	0[12.7 µM]
CCCCC(=O)N/N=C/c1c(O)n(C2CC2)c(=S)[nH]c1=O	0	0	0	0	?	0
CCCC1=Nc2cc(C(=O)NCCc3ccc(OC)cc3OC)ccc2Sc2ccccc21	-	-	0	0	79.4µM	0
C[n+]1ccc(-c2ccncc2)cc1	0	-	0	40µM	0	16µM
Cn1cccc1/C=C1\C(=O)NC(=O)N(Cc2ccccc2)C1=O	?	-57.7	?	?	50.1µM	?
CCc1ccc2c(CN3CC=C(c4ccccc4)CC3)cc(=O)oc2c1	0	0	0	0	0	0
CCN1C[C@]2(COC)CC[C@H](OC)[C@@]34C5C[C@@H]6[C@@H](OC)C[C@@]7(OCO[C@@]7([C@@H](O)C23)[C@@H]14)C5[C@H]6OC (stereo partly specified)	-	-	-	-	-	0
COc1cccc(-n2c(CNC(=O)OC(C)(C)C)n[nH]c2=S)c1	0	0	0	10µM	0	28.2µM
Cc1ccc(N2C(=O)NC(=O)C3(Cc4ccccc4N4CCN(c5ccccc5)CC43)C2=O)cc1 (stereo unspecified)	0	-	0	0	0	7.08µM
Oc1cccc(Nc2ncnc3sc4c(c23)CCCC4)c1	-	-	0	89.1µM	0	0
CNC(=O)Oc1ccc2c(c1)[C@@]1(C)CCN(C)C1N2C (stereo partly specified)	-	-	-	-	-	0[2.33 µM]
NC(Cc1ccc(O)cc1)C(=O)NN=Cc1ccc(N(CCCl)CCCl)cc1 (stereo unspecified)	0	0	0	?	-	-
COC(=O)c1cn(S(=O)(=O)c2ccccc2)c2ccccc12	0	0	0	0	0	?
O=C1c2cccc3cc([N+](=O)[O-])cc(c23)C(=O)N1c1ccccc1O	0	0	0	0[11.4 µM]	?	0[12.7 µM]
CN1CC(C(=O)c2ccc(Cl)cc2)C(c2ccc(Cl)cc2Cl)C1 (stereo unspecified)	0	0	0	0	0	?
COC(=O)N(c1ccccc1)P1(=S)OCCO1	12µM	0	0	?	0	0
C[C@@H]1O[C@H](C[N+](C)(C)C)C[C@@H]1O	-	-	-	-	-	0
N#Cc1c(/N=C/C2C(=O)NC(=S)NC2=O)sc2c1CCCC2	?	-55	0	0	?	28µM
CCC(C)N=Cc1c(O)n(-c2ccccc2)c(=O)[nH]c1=O (stereo unspecified)	27µM	-	0	0	0	10µM
COc1ccccc1C(=O)Nc1ccc2c(c1)CC1(C(=O)N(C)C(=O)N(C)C1=O)C1CCCN21 (stereo unspecified)	0	0	0	0	0	31.6µM
CCN(CC)C(=O)Cn1cc(C=C2C(=O)N(C)C(=O)N(C)C2=O)c2ccccc21	30µM	0	0	0	0	0[2.33 µM]
O=c1[nH]c(=S)n(C2CC2)c(O)c1/C=N/Nc1ccccc1	0	0	0	?	0	1.4µM
CN1CCc2nc3sc(C(=O)NC4CC4)c(N)c3cc2C1	0	0	0	?	?	8.9µM
NC(=S)N/N=C/c1coc2ccccc2c1=O	0	?	0	0	0	0
SMILES	PLK1 PBD inh	PI5P4Ka inh	HP1b binding inh	JMJD2A Tudor inh	BAZ2B block	G9a inh
CCCC(=O)c1cc(CP(=O)(OCC)OCC)oc1C	0	0	0	0	0	7.9µM
CC(C)CN1CC[C@@]2(CCCN(C(=O)c3ccncc3)C2)C1	-	-	-	-	-	0[12.7 µM]
COC(=O)C1=C(c2ccc(F)cc2OCc2ccccc2)C[C@@H]2CC[C@H]1N2C(=O)NCc1cccc(F)c1	21µM	0	0	?	0	0[0.501 µM]
Cc1cc(/C=C2\C(=O)NC(=O)N(c3ccccc3)C2=O)c(C)n1-c1ccc(C(=O)O)c(Cl)c1	?	?	0	0	?	44.7µM
CN1CCc2cc(O)cc3c2[C@H]1Cc1ccc(O)c(O)c1-3	0	-52.2	?	7.94µM	-	1.68µM
O=C1NC(=O)N(Cc2ccccc2)C(=O)/C1=C\N1CCCc2ccccc21	0	?	0	0	0	?
O=c1cc(C(F)(F)F)c2cc3c4c(c2o1)CCCN4CCC3	1.2µM	0	0	0[11.4 µM]	0	0
